Where “and” joins values, the source holds several entries; their conditions need not be identical. Equal entries are not always repeated. Results filed as inconclusive are left out. A call without a number means that no potency is given here. The source holds several records for some structures; these can differ, active in one and inactive in another. Calls of active or inactive are those of the source. Unless noted, calls come from the whole dose curve; as a rule, active = well fitted curve in the direction sought with a large enough effect in the repeat runs; inconclusive = weak or mixed curves; inactive = no such curve, though single readings can be large; an effect the other way counts as inactive or inconclusive.
What was measured:
[1] = biological target: Retinoic acid receptor RXR-alpha (Homo sapiens) (UniProt P19793); experiment: qHTS assay to identify small molecule agonists of the RXR signaling pathway (AID 1159527; calls by dose curve; note: nearly all actives have a fitted effect of over 35% in size; note: potency is the fitted concentration of half-maximal effect)
In short: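 Cells plated at 2,000/well, rested 5 hr at 37 C, pin-dosed with DMSO compound solutions, incubated 16 hr, then loaded with B/G FRET substrate for 2 hr at RT before dual-emission fluorescence reading.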

[2] = qHTS assay to identify small molecule agonists of the RXR signaling pathway - cell viability counter screen (AID 1159529); note: nearly all actives have a fitted effect of over 50% in size; note: potency is the fitted concentration of half-maximal effect
In short: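 Steps: seed RXR-alpha-UAS-bla HEK 293T cells in assay medium containing 2% charcoal-stripped FBS; incubate 5 hr; add compounds in DMSO; incubate 16 hr at 37 C; after the bla read, add CellTiter-Glo and read luminescence at 30 min.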

[3] = qHTS assay to identify small molecule antagonists of the retinoid acid receptor (RAR) signaling pathway - cell viability counter screen (AID 1159551); note: nearly all actives have a fitted effect of over 35% in size
In short: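 C3RL4 RARE-luciferase line; cpds + retinol 1 uM final, 6 h, 37 C/5% CO2; CellTiter-Glo ATP luminescence, 30 min RT.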

[4] = qHTS assay to identify small molecule antagonists of the retinoic acid receptor (RAR) signaling pathway (AID 1159552; note: nearly all actives have a fitted effect of over 50% in size; note: potency is the fitted concentration of half-maximal effect)
In short: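 Retinol at 1 uM final stimulated RARE-luciferase expression in C3RL4 cells exposed to test compounds for 6 hr at 37 C. Reduced luminescence, read 30 min after detection reagent, indicated pathway antagonism.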

[5] = qHTS assay to identify small molecule agonists of the retinoic acid receptor (RAR) signaling pathway (AID 1159553); note: potency is the fitted concentration of half-maximal effect
In short: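 RARE-luc C3RL4 cells; overnight attachment 37 C/5% CO2; compound (DMSO) 6 hr; luciferase reagent, 30 min RT; luminescence read-out.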

[6] = biological target: Luciferin 4-monooxygenase (Photinus pyralis) (UniProt P08659); experiment: qHTS assay to identify small molecule inhibitors of firefly luciferase (AID 1224835); note: nearly all actives have a fitted effect of over 25% in size; note: potency is the fitted concentration of half-maximal effect
In short: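 Biochemical qHTS: compounds run as interplate titrations against purified firefly enzyme, with D-luciferin and ATP each at its KM concentration. Light output recorded by CCD imaging.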

[7] = qHTS assay to identify small molecule agonists of the constitutive androstane receptor (CAR) signaling pathway - cell viability counter screen (AID 1224836); note: series mostly up to about 92 µM; nearly all actives have a fitted effect of over 45% in size
In short: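 Cells were seeded and incubated 4 hrs. Compounds were added across 15 concentrations together with PK11195 at 0.75 uM final. Plates were incubated 23 hrs at 37 C. CellTiter-Fluor was added and fluorescence measured.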

[8] = qHTS assay to identify small molecule antagonists of the constitutive androstane receptor (CAR) signaling pathway - cell viability counter screen (AID 1224837); note: series mostly up to about 92 µM; nearly all actives have a fitted effect of over 45% in size
In short: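 Read-out: CellTiter-Fluor fluorescence after 23 hr at 37 C/5% CO2. Cells: HepG2 double-stable for hCAR and CYP2B6-2.2kb. Compounds tested at 15 concentrations in the presence of CITCO, final concentration 50 nM.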

[9] = biological target: Thyrotropin receptor (Homo sapiens) (UniProt P16473); experiment: qHTS assay to identify small molecule agonists of the thyroid stimulating hormone receptor (TSHR) signaling pathway (AID 1224843; calls by dose curve; note: nearly all actives have a fitted effect of over 45% in size; note: potency is the fitted concentration of half-maximal effect)
In short: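 Agonist-mode screen: TSHR HEK293 cells received test chemicals for half an hour at room temperature, then HTRF cAMP detection reagents for one hour prior to fluorescence measurement. Each chemical ran as a 15-concentration series, triplicated.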

[10] = qHTS assay to identify small molecule antagonists of the estrogen related receptor (ERR) signaling pathway - cell viability counter screen (AID 1224818); note: series mostly up to about 46 µM
In short: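 Fluorescence from CellTiter-Fluor, read 30 min after reagent addition at 37 C, measured viability of ERR cells exposed to compounds for 17.5 h. Cells had settled 6 h before dosing.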

[11] = qHTS assay to identify small molecule antagonists of the estrogen related receptor (ERR) signaling pathway from Tox21 library - cell viability counter screen (AID 1224834); note: nearly all actives have a fitted effect of over 30% in size; note: potency is the fitted concentration of half-maximal effect
In short: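 Multiplexed viability counter screen in ERR cells: 17.5 h compound exposure at 37 C, CellTiter-Fluor added, 30 min at 37 C/5% CO2, fluorescence read.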

[12] = qHTS assay to identify small molecule antagonists of the estrogen related receptor signaling pathway with the pleiotropic PPARgamma coactivator (PGC) from Tox21 10K library - cell viability counter screen (AID 1224840; active = well fitted cell-killing curve with a large enough effect in the repeat runs, not every such curve was filed as active; note: nearly all actives have a fitted effect of over 40% in size; note: potency is the fitted concentration of half-maximal effect)
In short: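 Fluorescence read-out of CellTiter-Fluor viability reagent, added after cells had been exposed to compound in DMSO for 17.5 h at 37 C; 30 min development at 37 C/5% CO2. Cells: PGC/ERR line, 2,000/well.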

[13] = biological target: Nuclear receptor subfamily 1 group I member 3 (Homo sapiens) (UniProt Q14994); experiment: qHTS assay to identify small molecule antagonists of the constitutive androstane receptor (CAR) signaling pathway (AID 1224838);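 note: HepG2 cells stably expressing hCAR with CYP2B6 luciferase reporter stimulated by CITCO; nearly all actives have a fitted effect of over 40% in size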
In short: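 Read-out: ONE-Glo luciferase luminescence after 30 min at room temperature. HepG2-CYP2B6-hCAR double-stable cells, compounds in 15-point titration plus 50 nM CITCO final, 24 h at 37 C/5% CO2.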

[14] = biological target: Nuclear receptor subfamily 1 group I member 3 (Homo sapiens) (UniProt Q14994); experiment: qHTS assay to identify small molecule agonists of the constitutive androstane receptor (CAR) signaling pathway (AID 1224839); note: nearly all actives have a fitted effect of over 15% in size; note: potency is the fitted concentration of half-maximal effect
In short: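 Cells were plated and incubated 4 hrs, then dosed with compounds at 15 concentrations. PK11195 was added to 0.75 uM final. After 24 hrs at 37 C, luciferase luminescence was measured.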

[15] = qHTS assay to identify small molecule antagonists of the estrogen related receptor (ERR) signaling pathway (AID 1224819; note: series mostly up to about 46 µM; nearly all actives have a fitted effect of over 50% in size)
In short: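 Luminescence readout (One-Glo, 30 min, RT) of ERR cell line after 18 h compound exposure at 37 C; cells seeded 2,000/well, pre-incubated 6 h, compounds pinned from DMSO stocks.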

[16] = qHTS assay to identify small molecule agonists of the estrogen related receptor (ERR) signaling pathway (AID 1224820)
In short: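 After 6 h plating (2,000 cells/well) and 18 h compound treatment at 37 C, ERR cells were lysed with One-Glo and luminescence read after 30 min at room temperature.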

[17] = tested on: estrogen-related receptor alpha (ERRalpha) with PGC-1alpha coactivator, human; experiment: qHTS assay to identify small molecule antagonists of the estrogen related receptor signaling pathway with the pleiotropic PPARgamma coactivator (PGC) (AID 1224821; calls by dose curve;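 note: series mostly up to about 46 µM; lower luminescence signal means antagonism of PGC/ERR signalling; nearly all actives have a fitted effect of over 50% in size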)
In short: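 Luminescence from One-Glo luciferase reagent (30 min, room temperature) measured after 18 h compound treatment at 37 °C. Cells carry the PGC/ERR reporter and were seeded 6 h prior to dosing.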

[18] = qHTS assay to identify small molecule agonists of the estrogen related receptor signaling pathway with the pleiotropic PPARgamma coactivator (PGC) (AID 1224823)
In short: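 Luminescence from One-Glo reagent (30 min, room temperature) was read after 18 h compound treatment at 37 C of PGC/ERR cells plated 6 h beforehand; compounds delivered in DMSO by pin tool.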

[19] = qHTS assay to identify small molecule antagonists of the estrogen related receptor signaling pathway with the pleiotropic PPARgamma coactivator (PGC) from Tox21 10K library (AID 1224841; call rule not given here; note: potency is the fitted concentration of half-maximal effect)
In short: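 Luminescence read-out (One-Glo luciferase reagent, 30 min at room temperature) from PGC/ERR cells exposed to DMSO-dissolved test compounds for 18 h at 37 C; cells, 2,000 per well, had been preincubated 6 h before compound transfer.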

[20] = qHTS assay to identify small molecule agonists of the estrogen related receptor signaling pathway with the pleiotropic PPARgamma coactivator (PGC) from Tox21 10K library (AID 1224842); note: nearly all actives have a fitted effect of over 15% in size
In short: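 PGC/ERR reporter cell line, 2,000 cells per well, incubated 6 h at 37 C before 23 nL compound in DMSO was added. After 18 h at 37 C, One-Glo luminescence read following 30 min at room temperature.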

Chain of Retinoic acid receptor RXR-alpha (Homo sapiens) (P19793 whole entry, looked up): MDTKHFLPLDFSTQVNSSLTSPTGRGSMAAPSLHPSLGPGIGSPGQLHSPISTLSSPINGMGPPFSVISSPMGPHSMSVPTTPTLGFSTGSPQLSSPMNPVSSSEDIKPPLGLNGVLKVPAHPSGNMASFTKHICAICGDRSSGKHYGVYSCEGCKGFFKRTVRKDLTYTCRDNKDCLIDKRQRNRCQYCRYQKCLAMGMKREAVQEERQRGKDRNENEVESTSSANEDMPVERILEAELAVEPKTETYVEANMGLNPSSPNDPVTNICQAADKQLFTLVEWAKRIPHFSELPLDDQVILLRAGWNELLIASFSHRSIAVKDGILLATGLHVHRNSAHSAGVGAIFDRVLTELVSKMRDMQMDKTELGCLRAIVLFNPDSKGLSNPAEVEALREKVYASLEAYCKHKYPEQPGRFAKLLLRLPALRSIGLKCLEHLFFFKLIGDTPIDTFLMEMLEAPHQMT
Chain of Thyrotropin receptor (Homo sapiens) (P16473 whole entry, looked up): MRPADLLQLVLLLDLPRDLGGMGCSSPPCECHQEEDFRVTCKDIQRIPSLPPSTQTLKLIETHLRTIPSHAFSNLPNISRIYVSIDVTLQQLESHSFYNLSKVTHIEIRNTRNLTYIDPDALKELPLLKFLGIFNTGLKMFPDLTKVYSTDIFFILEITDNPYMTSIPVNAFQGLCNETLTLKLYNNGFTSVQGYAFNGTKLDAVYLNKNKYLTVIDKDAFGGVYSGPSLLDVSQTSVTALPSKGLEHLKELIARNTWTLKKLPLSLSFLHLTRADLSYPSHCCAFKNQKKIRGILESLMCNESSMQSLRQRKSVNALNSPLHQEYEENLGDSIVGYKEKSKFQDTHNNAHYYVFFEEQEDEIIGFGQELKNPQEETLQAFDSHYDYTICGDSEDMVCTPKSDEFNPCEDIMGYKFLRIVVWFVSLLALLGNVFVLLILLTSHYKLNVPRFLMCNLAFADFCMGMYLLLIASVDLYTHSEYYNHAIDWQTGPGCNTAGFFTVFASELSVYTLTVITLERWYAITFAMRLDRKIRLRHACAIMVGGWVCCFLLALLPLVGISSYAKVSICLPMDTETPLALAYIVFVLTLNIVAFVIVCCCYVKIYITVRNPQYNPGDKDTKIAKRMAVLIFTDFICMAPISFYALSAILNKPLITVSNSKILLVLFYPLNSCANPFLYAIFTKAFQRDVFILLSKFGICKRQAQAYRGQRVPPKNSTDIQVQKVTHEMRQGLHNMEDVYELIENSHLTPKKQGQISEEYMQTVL
Chain of Luciferin 4-monooxygenase (Photinus pyralis) (P08659 whole entry, looked up): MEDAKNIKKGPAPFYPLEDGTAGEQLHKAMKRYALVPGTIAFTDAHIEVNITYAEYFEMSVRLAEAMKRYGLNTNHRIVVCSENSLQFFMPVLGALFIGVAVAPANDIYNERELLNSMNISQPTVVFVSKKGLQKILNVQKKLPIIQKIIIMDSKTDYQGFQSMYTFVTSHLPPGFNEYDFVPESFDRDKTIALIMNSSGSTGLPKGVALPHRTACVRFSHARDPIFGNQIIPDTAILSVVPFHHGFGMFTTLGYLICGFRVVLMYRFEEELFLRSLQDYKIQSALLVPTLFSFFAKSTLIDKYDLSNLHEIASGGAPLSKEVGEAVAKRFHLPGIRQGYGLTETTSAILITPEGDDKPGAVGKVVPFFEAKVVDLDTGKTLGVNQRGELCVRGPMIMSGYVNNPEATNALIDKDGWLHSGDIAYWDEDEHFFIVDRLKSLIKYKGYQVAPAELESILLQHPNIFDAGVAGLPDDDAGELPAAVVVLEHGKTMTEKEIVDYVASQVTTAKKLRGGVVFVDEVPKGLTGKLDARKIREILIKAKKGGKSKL
Chain of Nuclear receptor subfamily 1 group I member 3 (Homo sapiens) (Q14994 whole entry, looked up): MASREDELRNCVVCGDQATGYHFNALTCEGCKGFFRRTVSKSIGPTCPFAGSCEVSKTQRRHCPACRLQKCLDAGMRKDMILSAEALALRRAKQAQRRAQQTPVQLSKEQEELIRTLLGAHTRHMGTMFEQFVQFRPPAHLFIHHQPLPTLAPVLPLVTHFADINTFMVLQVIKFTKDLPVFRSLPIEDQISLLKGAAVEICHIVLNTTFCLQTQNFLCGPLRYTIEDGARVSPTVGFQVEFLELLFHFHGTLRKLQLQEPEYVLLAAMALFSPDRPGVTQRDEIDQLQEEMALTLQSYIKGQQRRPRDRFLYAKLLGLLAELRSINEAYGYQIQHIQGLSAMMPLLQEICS

SMILES | Potency [1] | Potency [2] | outcome [3] | Potency [4] | Potency [5] | Potency [6] | Potency [7] | Potency [8] | Potency [9] | outcome [10] | Potency [11] | Potency [12] | Potency [13] | Potency [14] | Potency [15] | outcome [16] | outcome [17] | outcome [18] | Potency [19] | Potency [20]
CCn1cc(C(=O)O)c(=O)c2ccc(C)nc21 | inactive | inactive | inactive | inactive | inactive | inactive | inactive | inactive | inactive |  |  |  |  |  |  |  |  |  |  | 
COc1cc2c(c(OC)c1OC)-c1ccc(OC)c(=O)cc1[C@@H](NC(C)=O)CC2 |  |  | inactive | inactive | inactive | inactive | inactive |  |  | inactive | inactive | 2.4 µM (active) and inactive |  |  |  |  |  |  |  | 
COc1ccccc1O | inactive | inactive | inactive |  |  | inactive | inactive | inactive | inactive | inactive | inactive | inactive | inactive | inactive |  |  |  |  |  | 
Nc1ccc(N=Nc2ccccc2)c(N)n1 | inactive | inactive | inactive | inactive | 1.23 µM (active) and 969 nM (active) and 2.37 µM (active) | 8.99 µM (active) and 7.96 µM (active) and 7.76 µM (active) |  |  |  |  | 48.8 µM (active) and 48.6 µM (active) and 21.1 µM (active) | 38.6 µM (active) | inactive | 24.5 µM (active) and 9.69 µM (active) and 5.96 µM (active) |  |  |  |  |  | 
C[C@]12CC[C@@H]3c4ccc(O)cc4CC[C@H]3[C@@H]1CCC2=O | inactive | inactive | inactive |  |  |  | inactive | inactive |  | inactive | inactive | inactive |  |  |  |  |  |  |  | 
NC(=O)N/N=C/c1ccc([N+](=O)[O-])o1 | inactive and 13.8 µM (active) | inactive | inactive |  |  | inactive |  |  |  |  | inactive and 27.3 µM (active) | inactive | inactive | inactive | inactive | inactive | inactive | inactive | 24.3 µM (active) and inactive | inactive
C#C[C@]1(O)CC[C@H]2[C@@H]3CCc4cc(O)ccc4[C@H]3CC[C@@]21C | inactive | inactive | inactive | inactive | inactive | inactive | inactive | inactive | 13.6 µM (active) and 21.7 µM (active) and 8.41 µM (active) |  | 27.1 µM (active) and 19.3 µM (active) and 8.41 µM (active) |  |  |  |  |  |  |  |  | 
CC(C)(C)CC(C)(C)c1ccc(O)c(-n2nc3ccccc3n2)c1 |  |  | inactive | inactive | inactive | inactive | inactive | inactive |  |  | inactive | inactive | inactive | 27.7 µM (active) and inactive |  |  |  |  |  | 
Cc1c(N(C)C)c(=O)n(-c2ccccc2)n1C | inactive | inactive | inactive |  |  | inactive | inactive | inactive | inactive |  | inactive | inactive | inactive | inactive |  |  |  |  |  | 
O=C(O)Cc1cccc2ccccc12 | inactive | inactive | inactive |  |  | inactive | inactive | inactive |  | inactive | inactive | inactive |  |  |  |  |  |  |  | 
CC(=O)/C=C/C1=C(C)CCCC1(C)C | inactive | inactive | inactive |  |  | inactive | inactive | inactive |  |  | inactive | inactive |  |  |  |  |  |  |  | 
O=c1c(-c2ccc(O)cc2)coc2cc(O)cc(O)c12 |  | inactive | inactive | inactive | 1.9 µM (active) and 1.37 µM (active) and 2.37 µM (active) | 13.9 µM (active) and 11.2 µM (active) and 9.77 µM (active) | inactive | inactive | inactive | inactive | inactive | inactive | inactive | 15.1 µM (active) and 9.69 µM (active) and 13.3 µM (active) |  |  |  |  |  | 
CC1=C(/C=C/C(C)=C/C=C/C(C)=C/C(=O)O)C(C)(C)CCC1 |  | inactive | inactive | inactive | 19.4 nM (active) and 9.7 nM (active) and 84.1 nM (active) | 39.9 µM (active) and 27.5 µM (active) | inactive | inactive |  | inactive | inactive | inactive | inactive | 27.3 µM (active) and 24.3 µM (active) and 10.6 µM (active) |  |  |  |  |  | 
O=C1OC(c2ccc(O)cc2)(c2ccc(O)cc2)c2ccccc21 |  | 19.4 µM (active) and inactive | inactive | 48.6 µM (active) and inactive | inactive | inactive | inactive | inactive |  |  | inactive | inactive | inactive | 60.7 µM (active) and 8.63 µM (active) and 4.73 µM (active) |  |  |  |  |  | 

— PubChem BioAssay (Tox21)
